# Test results taken from the supplement of paper PMC9135407.
# Several values for one entry are separate records, joined by “and”; a condition that tells them apart may be missing. Equal entries are not always repeated. Structures can show the parent of a compound that is named as a salt. Hit rate of the full screen: of about 5,800 compounds, about 620 (11%) showed activity. Only a selection was taken, and actives are over-represented in it overall. Unmarked numbers belong to inactive results.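 Rule for the calls: active = score above a cut-off or among the top three wells of a plate; in these data no inactive exceeds 0.85.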
# Tested on: primary human hepatic stellate cells (donor 1)
# Assay: scaled lipid accumulation score (0 = DMSO-like, 1 = nortriptyline-like); higher = stronger HSC inactivation (lipid re-accumulation), active = hit call of the paper
# Settings: 48 h
# [1] = library stock concentration: 10 mM
# [2] = library stock concentration: 3.33 mM
# [3] = library stock concentration: 1 mM
# [4] = library stock concentration: 80 uM
# [5] = library stock concentration: 400 uM
# [6] = library stock concentration: 2 mM
smiles,measurement,setting,value
Nc1cc2c(ncn2CCOCP(=O)(O)O)c(=O)[nH]1 [PMEG hydrate],scaled lipid accumulation score,[1],≤ -0.055
CO[C@H]1C=CC=C(C)C(=O)NC2=CC(=O)C(NCCN(C)C)=C(C[C@@H](C)C[C@H](OC)[C@H](O)[C@@H](C)C=C(C)[C@@H]1OC(N)=O)C2=O.Cl [17-DMAG (Alvespimycin) HCl],scaled lipid accumulation score,[1],1.24 (active)
C=CCNC1=C2C[C@@H](C)C[C@H](OC)[C@H](O)[C@@H](C)/C=C(\C)[C@H](OC(N)=O)[C@@H](OC)/C=C\C=C(/C)C(=O)NC(=CC1=O)C2=O [17-AAG (Tanespimycin)],scaled lipid accumulation score,[2],0.613
C=CCNC1=C2C[C@@H](C)C[C@H](OC)[C@H](O)[C@@H](C)C=C(C)[C@H](OC(N)=O)[C@@H](OC)C=CC=C(C)C(=O)NC(=CC1=O)C2=O [17-AAG (Tanespimycin)],scaled lipid accumulation score,[1],0.873 (active)
COC1=C2C[C@@H](C)C[C@H](OC)[C@H](O)[C@@H](C)/C=C(\C)[C@H](OC(N)=O)[C@@H](OC)/C=C\C=C(/C)C(=O)NC(=CC1=O)C2=O [Geldanamycin],scaled lipid accumulation score,[2],0.54
same,scaled lipid accumulation score,library stock concentration: 8.9 mM,0.573
same,scaled lipid accumulation score,[1],0.493
CO[C@H]1/C=C\C=C(/C)C(=O)NC2=CC(=O)C(NCCN(C)C)=C(C[C@@H](C)C[C@H](OC)[C@H](O)[C@@H](C)/C=C(\C)[C@@H]1OC(N)=O)C2=O [17-DMAG (Alvespimycin) HCl],scaled lipid accumulation score,[2],0.404
CCCCC[C@H](O)/C=C/[C@@H]1[C@@H](C/C=C/CCCC(=O)O)[C@H](O)C[C@H]1O [5-trans Prostaglandin F2.beta.],scaled lipid accumulation score,[3],≤ 0
O=C1OC(O)C(c2cc3ccccc3s2)=C1Br (stereo not drawn),scaled lipid accumulation score,[3],0.04
O=C1O/C(=C/Br)CC[C@H]1c1cccc2ccccc12 [(S)-Bromoenol lactone],scaled lipid accumulation score,[3],0.103
COc1cc(C(=O)OCCCN2CCCN(CCCOC(=O)c3cc(OC)c(OC)c(OC)c3)CC2)cc(OC)c1OC [Dilazep dihydrochloride],scaled lipid accumulation score,,0.164
COc1cc(C(=O)OCCCN2CCCN(CCCOC(=O)c3cc(OC)c(OC)c(OC)c3)CC2)cc(OC)c1OC.Cl.Cl [Dilazep dihydrochloride],scaled lipid accumulation score,[1],1.06 (active)
COc1cc(N)c(Cl)cc1C(=O)OCCN1CCCCC1,scaled lipid accumulation score,[1],≤ -0.007
COc1cc(OC)c(C(=O)CCCN2CCCC2)c(OC)c1 [Buflomedil HCl],scaled lipid accumulation score,[2],≤ 0
same,scaled lipid accumulation score,[1],≤ 0
COc1cc(OC)c(C(=O)CCCN2CCCC2)c(OC)c1 [Buflomedil hydrochloride],scaled lipid accumulation score,,0.025
COc1cc(C(=O)OCCCN2CCCN(CCCOC(=O)c3cc(OC)c(OC)c(OC)c3)CC2)cc(OC)c1OC.Cl.Cl,scaled lipid accumulation score,[1],0.84 (active)
COc1cc(C(=O)N2CCOCC2)cc(OC)c1OC [Trimetozine],scaled lipid accumulation score,library stock concentration: 7.1 mM,≤ 0
COc1cc(N)c(Cl)cc1C(=O)OCCCN1CCCCC1,scaled lipid accumulation score,[1],0.126
COc1cc(C(=O)NCCCCCC(=O)O)cc(OC)c1OC [Capobenic acid],scaled lipid accumulation score,library stock concentration: 6.1 mM,≤ 0
COc1cc(C(=O)OCCC[NH+]2CCC[NH+](CCCOC(=O)c3cc(OC)c(OC)c(OC)c3)CC2)cc(OC)c1OC.[Cl-].[Cl-] [Dilazep hydrochloride],scaled lipid accumulation score,[1],0.951 (active)
COc1cc(OC)c(C(=O)CCCN2CCCC2)c(OC)c1,scaled lipid accumulation score,[1],≤ 0
CC1(C)CCCC2(C)C1CCC1(C)OC(=O)CC12 (stereo not drawn) [Sclareolide],scaled lipid accumulation score,[2],≤ 0
same,scaled lipid accumulation score,[1],0.09
NC(=O)c1ccc(N(C(N)=O)c2c(F)cccc2F)nc1-c1ccc(F)cc1F,scaled lipid accumulation score,[4],≤ -0.001
same,scaled lipid accumulation score,[5],≤ -0.001 and ≤ -0.005
same,scaled lipid accumulation score,[6],≤ -0.001 and 0.083
same,scaled lipid accumulation score,[2],≤ 0
same,scaled lipid accumulation score,[1],≤ 0 and 0.012 and ≤ -0.005
CCCCC[C@H](O)/C=C/[C@H]1[C@H](O)CC(=O)[C@@H]1C/C=C\CCCC(=O)NC(CO)CO [Prostaglandin E2 serinol amide],scaled lipid accumulation score,[3],≤ 0
CCN[C@@H]1C[C@H](N)[C@@H](O[C@H]2OC(CN)=CC[C@H]2N)[C@H](O)[C@H]1O[C@H]1OC[C@](C)(O)[C@H](NC)[C@H]1O [Netilmicin sulfate],scaled lipid accumulation score,library stock concentration: 3 mM,≤ 0
CC1=C(/C=C/C(C)=C\C=C\C(C)=C\C(=O)O)C(C)(C)CCC1 [9-cis Retinoic acid],scaled lipid accumulation score,[3],≤ -0.021
NC1C=CC=C(C(=O)O)C1 (stereo not drawn) [Gabaculine hydrochloride],scaled lipid accumulation score,[1],≤ 0
CCCCC[C@H](O)/C=C/C1=C(CCCCCCC(=O)O)C(=O)CC1 [Prostaglandin B1],scaled lipid accumulation score,[3],≤ 0 and ≤ -0.021
O=C(NC[C@H]1CN(c2ccc(N3CCOCC3=O)cc2)C(=O)O1)c1ccc(Cl)s1 [Rivaroxaban],scaled lipid accumulation score,[2],≤ 0
same,scaled lipid accumulation score,[1],≤ 0
Cc1ccccc1N=Nc1ccc(NC(=O)c2ccnn2C)c(C)c1,scaled lipid accumulation score,[1],≤ -0.006
CCN(CC)CCNC(=O)c1c(C)[nH]c(/C=C2\C(=O)Nc3ccc(Cl)cc32)c1C,scaled lipid accumulation score,[2],0.556
"Cc1[nH]c(/C=C2\C(=O)Nc3ccccc32)c(C)c1CCC(=O)O [SU-6668 (TSU-68, Orantinib) (0.4 mM)]",scaled lipid accumulation score,[5],0.175
CCN(CC)CCNC(=O)c1c(C)[nH]c(/C=C2\C(=O)Nc3ccc(F)cc32)c1C.O=C(O)C[C@H](O)C(=O)O [Sunitinib malate],scaled lipid accumulation score,[6],0.997 (active)
CCN(CC)CCNC(=O)c1c(C)[nH]c(/C=C2\C(=O)Nc3ccc(F)cc32)c1C [Sunitinib Malate],scaled lipid accumulation score,[2],0.775
same,scaled lipid accumulation score,[1],0.432
"Cc1[nH]c(/C=C2\C(=O)Nc3ccccc32)c(C)c1CCC(=O)O [TSU-68 (SU6668, Orantinib)]",scaled lipid accumulation score,[2],≤ 0
same,scaled lipid accumulation score,[1],≤ 0
"Cc1[nH]c(/C=C2\C(=O)Nc3ccccc32)c(C)c1CCC(=O)O [SU-6668 (TSU-68, Orantinib) (2 mM)]",scaled lipid accumulation score,[6],0.047
CCN(CC)CCNC(=O)c1c(C)[nH]c(/C=C2\C(=O)Nc3ccc(F)cc32)c1C.O=C(O)C[C@H](O)C(=O)O,scaled lipid accumulation score,[6],1.66 (active)
"Cc1[nH]c(/C=C2\C(=O)Nc3ccccc32)c(C)c1CCC(=O)O [SU-6668 (TSU-68, Orantinib) (10 mM)]",scaled lipid accumulation score,[1],0.012
CCOC(=O)c1c(C)[nH]c(/C=C2\C(=O)Nc3ccccc32)c1C [VEGF Receptor 2 Kinase Inhibitor I],scaled lipid accumulation score,[2],≤ 0
CCN(CC)CCNC(=O)c1c(C)[nH]c(/C=C2\C(=O)Nc3ccc(F)cc32)c1C,scaled lipid accumulation score,[5],0.189
same,scaled lipid accumulation score,[1],0.43
Cc1[nH]c(/C=C2\C(=O)Nc3ccccc32)c(C)c1CCC(=O)O,scaled lipid accumulation score,[1],0.019
CCN(CC)CCNC(=O)c1c(C)[nH]c(/C=C2\C(=O)Nc3ccc(F)cc32)c1C [Sunitinib malate],scaled lipid accumulation score,[4],≤ -0.009
same,scaled lipid accumulation score,[5],≤ -0.009
same,scaled lipid accumulation score,[1],≤ -0.07 and 0.421
CCC=CCC=CCC=CCC=CCCCCCCC(=O)O [.omega.-3 Arachidonic Acid],scaled lipid accumulation score,[3],≤ 0
CCN(CC)CCN(Cc1ccc(-c2ccc(C(F)(F)F)cc2)cc1)C(=O)Cn1c(SCc2ccc(F)cc2)nc(=O)c2c1CCC2,scaled lipid accumulation score,[2],0.746
same,scaled lipid accumulation score,[1],0.058
COc1ccc(-c2coc3cc(O)ccc3c2=O)cc1 [Formononetin],scaled lipid accumulation score,[2],≤ 0
same,scaled lipid accumulation score,[1],≤ 0 and ≤ -0.027
Nc1ccc2cn[nH]c2c1,scaled lipid accumulation score,[1],≤ 0
CC(C)(CO)[C@@H](O)C(=O)NCCC(=O)NCCSSCCNC(=O)CCNC(=O)[C@H](O)C(C)(C)CO,scaled lipid accumulation score,[1],≤ 0
COC(=O)C1=C(C)NC(C)=C(C(=O)OCCCN2CCC(c3ccccc3)(c3ccccc3)CC2)[C@H]1c1cccc([N+](=O)[O-])c1 [(S)-(+)-Niguldipine hydrochloride],scaled lipid accumulation score,[1],≤ -0.006
COC(=O)C1=C(C)NC(C)=C(C(=O)OCCCN2CCC(c3ccccc3)(c3ccccc3)CC2)[C@H]1c1cccc([N+](=O)[O-])c1 [Niguldipine],scaled lipid accumulation score,library stock concentration: 7.7 mM,≤ -0.021
Cl.N#Cc1ccc2[nH]cc(CCCCN3CCN(c4ccc5oc(C(N)=O)cc5c4)CC3)c2c1 [Vilazodone HCl],scaled lipid accumulation score,[1],1.1 (active)
N#Cc1ccc2[nH]cc(CCCCN3CCN(c4ccc5oc(C(N)=O)cc5c4)CC3)c2c1 [Vilazodone HCl],scaled lipid accumulation score,[2],0.512
Cc1c(C(=O)N(C)C2CCCCC2)sc2nc3ccc(N)cc3n12,scaled lipid accumulation score,[1],0.01
O=C(Nc1ccc2[nH]ncc2c1)C1CCC1 [Rhodblock 6],scaled lipid accumulation score,[1],0.092
O=C(Nc1ccc2[nH]nc(-c3ccncc3)c2c1)[C@@H]1CCN(CC(=O)N2CCN(c3ccc(-c4ncccn4)cc3)CC2)C1 [listing 1 of 2 here],scaled lipid accumulation score,[1],0.909 (active)
O=C(Nc1ccc2[nH]nc(-c3ccncc3)c2c1)[C@@H]1CCN(CC(=O)N2CCN(c3ccc(-c4ncccn4)cc3)CC2)C1 [listing 2 of 2 here],scaled lipid accumulation score,[4],≤ -0.001
same,scaled lipid accumulation score,[5],≤ -0.001
same,scaled lipid accumulation score,[6],≤ -0.001
O=C(OC[C@H]1O[C@@H](OC(=O)c2cc(O)c(O)c(OC(=O)c3cc(O)c(O)c(O)c3)c2)[C@H](OC(=O)c2cc(O)c(O)c(OC(=O)c3cc(O)c(O)c(O)c3)c2)[C@@H](OC(=O)c2cc(O)c(O)c(OC(=O)c3cc(O)c(O)c(O)c3)c2)[C@@H]1OC(=O)c1cc(O)c(O)c(OC(=O)c2cc(O)c(O)c(O)c2)c1)c1cc(O)c(O)c(OC(=O)c2cc(O)c(O)c(O)c2)c1 [Tannic acid],scaled lipid accumulation score,[1],≤ -0.027
